Test results from PubChem BioAssay (NCI).
About 83,000 compounds went through this panel and 20% of them were active in at least one assay; those are over-represented in the sample as a whole.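 Growth was measured after 48 h exposure to one concentration of compound in 96-well plates. Values under 10 count as active.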 Calls of active or inactive are those of the source.

Key:
Test in all cases: NCI-60 one-dose screen, 48 h (100 = growth as untreated, 0 = no growth, -100 = all killed)
Conditions in all cases: 10 µM unless noted
SR leukemia = tested on: SR leukemia
RPMI-8226 leukemia = tested on: RPMI-8226 leukemia
OVCAR-8 ovarian = tested on: OVCAR-8 ovarian
OVCAR-5 ovarian = tested on: OVCAR-5 ovarian
OVCAR-4 ovarian = tested on: OVCAR-4 ovarian
SK-OV-3 ovarian = tested on: SK-OV-3 ovarian
IGROV1 ovarian = tested on: IGROV1 ovarian
OVCAR-3 ovarian = tested on: OVCAR-3 ovarian
NCI/ADR-RES ovarian = tested on: NCI/ADR-RES ovarian
T-47D breast = tested on: T-47D breast
BT-549 breast = tested on: BT-549 breast
MDA-MB-435 melanoma = tested on: MDA-MB-435 melanoma
MCF7 breast = tested on: MCF7 breast
HCT-116 colon = tested on: HCT-116 colon
HCC-2998 colon = tested on: HCC-2998 colon
KM12 colon = tested on: KM12 colon
MDA-MB-468 breast = tested on: MDA-MB-468 breast

Measured: growth

C=C1CC[C@@H]2[C@]3(C)COC(c4cn[nH]c4-c4ccc(C)cc4)O[C@@H]3CC[C@@]2(C)[C@@H]1C/C=C1/C(=O)OCC1O (stereo partly drawn)
active: SR leukemia -25% | RPMI-8226 leukemia -25.2% | OVCAR-8 ovarian -21.7% | OVCAR-3 ovarian -23.1% | NCI/ADR-RES ovarian -41.8% | BT-549 breast -30.5% | MDA-MB-435 melanoma -16.6% | MCF7 breast 8.74% | HCT-116 colon -68.5% | HCC-2998 colon 2.89% | MDA-MB-468 breast -49.3%
inactive: OVCAR-5 ovarian 20.4% | OVCAR-4 ovarian 31.9% | SK-OV-3 ovarian 79.9% | IGROV1 ovarian 24% | T-47D breast 39.4% | KM12 colon 39.3%

CSc1ccc(C(=O)Nc2ccc3nn(/C(C#N)=C/c4ccccn4)nc3c2)cc1
inactive: OVCAR-4 ovarian 15.8% | SK-OV-3 ovarian 30.8%
active: SR leukemia -3.69% | RPMI-8226 leukemia -42.5% | OVCAR-8 ovarian -1.48% | OVCAR-5 ovarian -86.2% | IGROV1 ovarian -83% | OVCAR-3 ovarian -92.6% | NCI/ADR-RES ovarian 2.33% | T-47D breast -26% | BT-549 breast -90.1% | MDA-MB-435 melanoma -44.9% | MCF7 breast -78.6% | HCT-116 colon -93.8% | HCC-2998 colon -99.8% | KM12 colon -43.6% | MDA-MB-468 breast -90.7%

CCOc1ccc(-c2c(C#N)c(-c3ccc(Cl)cc3)nc3n[nH]c(-c4ccc(Cl)cc4)c23)cc1OC
inactive: SR leukemia 18.8% | RPMI-8226 leukemia 17.3% | OVCAR-8 ovarian 79.3% | OVCAR-5 ovarian 72.2% | OVCAR-4 ovarian 51.2% | SK-OV-3 ovarian 63.4% | IGROV1 ovarian 62.9% | OVCAR-3 ovarian 67.5% | NCI/ADR-RES ovarian 62% | T-47D breast 25.1% | BT-549 breast 67.6% | MDA-MB-435 melanoma 56.8% | MCF7 breast 26.2% | HCT-116 colon 31.4% | HCC-2998 colon 53.4% | KM12 colon 30.2% | MDA-MB-468 breast 50.5%

O=C(N/N=C/c1ccc(-c2ccc(O)cc2)o1)c1[nH]c2ccc(Br)cc2c1-c1ccccc1
active: SR leukemia -9.54% | RPMI-8226 leukemia -9.92% | OVCAR-8 ovarian -33.5% | OVCAR-5 ovarian 1.22% | IGROV1 ovarian -17.3% | OVCAR-3 ovarian -41.1% | NCI/ADR-RES ovarian -12.1% | BT-549 breast -13.3% | MDA-MB-435 melanoma -14.7% | MCF7 breast -3.44% | HCT-116 colon 4.35% | HCC-2998 colon -23.6% | KM12 colon 2.17% | MDA-MB-468 breast -16.6%
inactive: OVCAR-4 ovarian 24.4% | SK-OV-3 ovarian 19.6% | T-47D breast 19%
